Assay outcomes from PubChem BioAssay.
This is one part of a sample in which hits are shown more often than they occur.
Sfp PPTase inh – inhibitors of Bacillus subtilis Sfp phosphopantetheinyl transferase; hit rate 3.5% among 310,000; Potency, µM, without a hit: largest response in the series, negative = inhibition, actives largely listed as inhibitors; AID 1490; Biochemical Sfp PPTase activity, qHTS;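 note: the enzyme is Sfp with the accession as filed and its product quenches rhodamine fluorescence; 0% = enzyme reaction without inhibitor and -100% = no enzyme wells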
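Fluorescence-quenching assay: 15 nM Sfp-PPTase preincubated 15 min at room temperature with compound, then 5 uM rhodamine-CoA and 12.5 uM BHQ-2-labelled YbbR peptide added. Fluorescence (ex 525/em 598 nm) read at start and after 30 min; difference gives rate.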
G9a block – G9a (human) methyltransferase inhibition; hit rate 8.8% among 350,000; G9a H3K9 monomethylation, AlphaScreen, 2 h; AID 504332; Potency, µM (series often up to 102 µM), inactives show top-dose activity, negative = inhibition, actives largely listed as inhibitors; Q96KQ7; note: % is set by controls: 0 for no effect and ±100 for the full control effect; nearly all actives have a fitted effect of over 75% in size
Target sequence (Q96KQ7 913-1193 limits assumed): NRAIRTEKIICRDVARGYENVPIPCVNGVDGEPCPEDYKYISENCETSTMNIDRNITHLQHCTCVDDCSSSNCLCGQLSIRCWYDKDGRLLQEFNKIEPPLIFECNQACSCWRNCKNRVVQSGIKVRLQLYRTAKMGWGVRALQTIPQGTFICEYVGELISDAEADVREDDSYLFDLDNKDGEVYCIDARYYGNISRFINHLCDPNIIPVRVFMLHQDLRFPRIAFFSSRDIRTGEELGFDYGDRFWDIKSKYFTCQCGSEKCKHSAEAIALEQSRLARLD
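G9a (20 nM) preincubated 15 min RT with compounds, then 500 nM biotinylated H3K9 peptide and 20 uM SAM added; 2 h RT reaction. Monomethyl-H3K9 product detected by AlphaScreen with anti-H3K9me1 antibody, streptavidin donor and anti-rabbit IgG acceptor beads.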
12-LOX inh – inhibitors of human 12S-lipoxygenase ALOX12 | Potency, µM (top dose mostly 108 µM), inactives show top-dose activity change, negative = inhibition, hits mostly inhibitors | purified 12hLO, xylenol orange hydroperoxide absorbance | hit rate 1.1% among 580,000 | AID 1671190; note: % is set by controls: 0 for no effect and ±100 for the full control effect
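Purified human 12hLO at 150 nM in 25 mM Hepes, 0.01% Triton X-100, pH 7.0, preincubated 15 min at room temperature with compound. Reaction started with 40 uM arachidonic acid, 30 min at room temperature. Hydroperoxide measured by Fe-xylenol orange, 573/405 nm absorbance ratio.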
GRP78 ERSR act – ER stress response induction in glioma; Potency, µM, for inactives: at the top dose activation, hits mostly activators; hit rate 0.02% among 420,000; U87-MG GRP78 promoter luciferase reporter, 16 h; note: series mostly up to about 76 µM; % of control where 0% means no effect; nearly all actives have a fitted effect of over 35% in size
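Stably transfected U87-MG human glioma cells carrying a GRP78-based luminescent sensor were seeded at 1000 cells/well, pin-dosed with compounds and incubated 16 h. Luciferase reagent was then added, and end-point luminescence was read after 10 min at room temperature.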
VDR inh – vitamin D3 receptor (human) inhibition; P11473; VDR-SRC2-3 peptide fluorescence polarization, 2 h; Potency, µM, for inactives: max response, negative = inhibition, hits mostly inhibitors; hit rate 0.93% among 400,000; note: % is set by controls: 0 for no effect and ±100 for the full control effect
Target sequence (P11473 whole entry, looked up): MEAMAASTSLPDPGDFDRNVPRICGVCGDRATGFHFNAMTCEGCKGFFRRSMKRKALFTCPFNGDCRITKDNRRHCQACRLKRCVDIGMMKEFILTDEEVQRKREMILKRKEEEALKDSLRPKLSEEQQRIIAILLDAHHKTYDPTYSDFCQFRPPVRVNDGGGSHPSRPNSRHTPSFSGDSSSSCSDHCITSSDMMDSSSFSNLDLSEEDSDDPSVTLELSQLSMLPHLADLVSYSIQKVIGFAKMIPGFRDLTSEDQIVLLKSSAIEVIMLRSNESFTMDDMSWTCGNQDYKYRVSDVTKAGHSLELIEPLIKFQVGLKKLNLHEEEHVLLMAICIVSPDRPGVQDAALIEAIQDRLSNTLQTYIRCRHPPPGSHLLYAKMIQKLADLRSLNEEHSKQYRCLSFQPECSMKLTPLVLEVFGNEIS
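After 23 nl compound addition and a short centrifugation, plates sat for 2 hours at ambient temperature; polarization of fluorescence then indicated loss of VDR binding to peptide SRC2-3.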
Numbers without * were called inactive; [ ] = remark or other dose. Calls come from the whole dose curve; as a rule, active = well fitted curve in the direction sought with a large enough effect; inconclusive = small, poorly fitted or top-dose-only effect, or another doubt; inactive = no such curve, though single readings can be large; an effect the other way counts as inactive or inconclusive. Potency is the fitted concentration of half-maximal effect.

`Cc1ccc(-c2cc3c(=O)n(CCNC(=O)c4cccc(C#N)c4)ccn3n2)c(C)c1` gave 12-LOX inh 5.8%.
`CCCCOc1ccc(-c2nc(=S)[nH][nH]2)cc1` gave Sfp PPTase inh -5.8%, G9a block 1.26µM*, 12-LOX inh inconclusive, GRP78 ERSR act 5.8% and VDR inh inconclusive.
Screening O=C(c1ccc(CSc2nc3ccncc3[nH]2)cc1)N1CCN(c2cccc(Cl)c2)CC1 returned Sfp PPTase inh -3.7%, G9a block 44.7µM*, 12-LOX inh 0.5%, GRP78 ERSR act -7.7% and VDR inh 1.6%.
Screening Cn1c(Cc2c[nH]c3ccccc23)n[nH]c1=S returned Sfp PPTase inh -7.0%, G9a block inconclusive, 12-LOX inh inconclusive, GRP78 ERSR act -6.1% and VDR inh 17.4%.
`O=C(NNC(=S)Nc1ccc(Cl)cc1)c1cccs1` gave Sfp PPTase inh 14.7%, G9a block 25.1µM*, 12-LOX inh -12.2%, GRP78 ERSR act 2.8% and VDR inh -1.0%.
Screening CCOC(=O)C1(C)/C(=N/Nc2ccccc2Cl)C(=O)C(=O)N1c1ccccc1 (stereo unspecified) returned Sfp PPTase inh -14.4%, G9a block 3.55µM*, 12-LOX inh inconclusive, GRP78 ERSR act -1.0% and VDR inh 0.3%.
Screening NC(=O)c1ccc(SCC(=O)OCC(=O)N2CCCC2=O)c([N+](=O)[O-])c1 returned G9a block 50.1µM*, GRP78 ERSR act -4.1% and VDR inh -3.8%.
Cc1cccc(OCC2(CNC3CCN(C)CC3)C[C@@H](O)[C@@H](O)C2)n1 (stereo partly specified) was read as 12-LOX inh 15.0%[176 µM].
For O=C(NCc1ccco1)c1ccc(S(=O)(=O)N2CCCCC2)cc1 the results were Sfp PPTase inh 10.1%, G9a block -1.2%, 12-LOX inh -2.2%, GRP78 ERSR act 0.3% and VDR inh -3.1%.
`O=C1CCN(S(=O)(=O)c2ccccc2)CCCN(Cc2cccc3[nH]ccc23)CCN1` gave 12-LOX inh 148.0%.
Cc1ccc(/C=N/N2CCN(C3c4ccccc4-c4ccccc43)CC2)s1 was read as Sfp PPTase inh 16.7%, G9a block 79.4µM*, 12-LOX inh -9.3%, GRP78 ERSR act -1.4% and VDR inh -10.2%.
For COc1ccc(C=NNC(=O)CCCCC(=O)NN=Cc2ccc(OC)cc2)cc1 the results were 12-LOX inh 2.0%, GRP78 ERSR act -2.2% and VDR inh 2.2%.
O=C(NC(=S)Nc1cccnc1)c1cccs1 was read as Sfp PPTase inh 56.2µM*, G9a block inconclusive, 12-LOX inh inconclusive, GRP78 ERSR act -2.0% and VDR inh inconclusive.
Cc1ccc(C)c(SCC(=O)Nc2oc(C)c3c(C)n[nH]c(=O)c23)c1 was read as G9a block 39.8µM*, 12-LOX inh inconclusive, GRP78 ERSR act 1.6% and VDR inh -11.6%.
`CN(C)c1ccc(NC(N)=S)cc1` gave Sfp PPTase inh -19.6%, G9a block 10µM*, 12-LOX inh inconclusive, GRP78 ERSR act -0.9% and VDR inh -13.1%.
For Cc1c(C(=O)NCc2ccc(Cl)cc2)sc2nc3n(c(=O)c12)CCCC3 the results were G9a block 11.2µM*, 12-LOX inh -20.1% and VDR inh 2.9%.
Screening Cc1cccc(OCC2(CNC(=O)c3cc(C)nn3C)C[C@@H](O)[C@@H](O)C2)n1 (stereo partly specified) returned 12-LOX inh 25.1µM*.
Screening FC(F)(F)c1ccc2c(c1)nc1n2[C@@H](CNCc2c[nH]c3ccccc23)COC1 returned 12-LOX inh -29.2%[176 µM].
CN1CCN(C(c2ccc(C(F)(F)F)cc2)c2cc(Cl)c3cccnc3c2O)CC1 (stereo unspecified) was read as Sfp PPTase inh 44.7µM*, G9a block 11.2µM* and 12-LOX inh inconclusive.
For O=[N+]([O-])c1ccccc1N=Nc1ccc(O)cc1O the results were 12-LOX inh inconclusive, GRP78 ERSR act 3.4% and VDR inh -11.9%.
For O=C(O)c1ccccc1NS(=O)(=O)c1ccc(NN=Cc2ccccc2F)c([N+](=O)[O-])c1 the results were 12-LOX inh inconclusive, GRP78 ERSR act -2.9% and VDR inh inconclusive.
`Cc1ccc(-c2[nH]nc3c2C(C)C(C#N)=C(N)O3)cc1` (stereo unspecified) gave Sfp PPTase inh 6.0%, G9a block 18.9%[59 µM], 12-LOX inh -28.1%, GRP78 ERSR act -2.1% and VDR inh -13.5%.
For C#CCNC(=O)[C@@H]1Cc2cn(CC=C)c3cccc(c23)[C@H](CC(C)C)N1 the results were 12-LOX inh 6.0%[176 µM].
Screening CCOC(=O)C1CCN(C(=O)COc2ccc(S(=O)(=O)NC(C)C)cc2)CC1 returned Sfp PPTase inh 10.8%, G9a block 15.1%[59 µM], 12-LOX inh 0.9%, GRP78 ERSR act -2.6% and VDR inh 11.3%.
Screening CC(=O)c1cccc(NC(=O)Nc2cc3sccc3n2C)c1 returned Sfp PPTase inh 39.8µM* and G9a block inconclusive.
Screening CCN1CCCC1CNC(=O)C(C)(C)C (stereo unspecified) returned 12-LOX inh -73.9%.
For CN1CCN(C2=Cc3ccccc3Sc3cc(F)c(Cl)cc32)CC1 the results were Sfp PPTase inh inconclusive, G9a block 17.8µM*, 12-LOX inh -2.7%, GRP78 ERSR act -14.6% and VDR inh 7.6%.
`Cc1ccccc1C(=O)Nc1ccc2oc(-c3ccccc3F)nc2c1` gave 12-LOX inh 11.4%.
Screening CC(C)(C)C1CCC(=NNC(=S)Nc2cccnc2)CC1 (stereo unspecified) returned Sfp PPTase inh inconclusive, G9a block 10µM*, 12-LOX inh -14.3%, GRP78 ERSR act -2.6% and VDR inh 9.0%.
For COC(=O)c1ccc(COC(=O)c2cc3ccccc3s2)o1 the results were 12-LOX inh 6.8%.
Screening COc1ccccc1CN1CCc2c([nH]c3ccccc23)C1 returned Sfp PPTase inh -8.8%, G9a block 7.08µM*, 12-LOX inh inconclusive, GRP78 ERSR act -2.3% and VDR inh -25.2%.
O=C(CC(Nc1ccccc1Cl)C(=O)OCC(=O)c1cccs1)c1ccccc1 (stereo unspecified) was read as Sfp PPTase inh 44.7µM*, G9a block 10µM*, 12-LOX inh inconclusive, GRP78 ERSR act 1.7% and VDR inh -3.9%.
